Positions count from the first letter of the chain named.
B1: GCACTTTG (ssRNA)
RNA 1: GAGUUCUACAGUCCGACGAUCCCAACGCACUUUGCACCUGGAAUUCUCGGGUGCCAA
RNA 2: UGGAGUGUGACAAUGGUGUUUG
DNA 1: GATCGTCGGACTGTAGAACTC
DNA 2: TTGGCACCCGAGAATTCCA
modifications: constant regions annealed to DNA blockers; guide miR-122 5' phosphate
B2: GTATTTTG (ssRNA)
RNA 1: B1 RNA 1 with C28U, C30U
RNA 2: UGGAGUGUGACAAUGGUGUUUG
DNA 1: GATCGTCGGACTGTAGAACTC
DNA 2: TTGGCACCCGAGAATTCCA
modifications: constant regions annealed to DNA blockers; guide miR-122 5' phosphate
B3: ACGCCCTG (ssRNA)
RNA 1: B1 RNA 1 with G27A, A29G, U31C, U32C
RNA 2: UGGAGUGUGACAAUGGUGUUUG
DNA 1: GATCGTCGGACTGTAGAACTC
DNA 2: TTGGCACCCGAGAATTCCA
modifications: constant regions annealed to DNA blockers; guide miR-122 5' phosphate
B4: GTATCTCG (ssRNA)
RNA 1: B1 RNA 1 with C28U, C30U, U31C, U33C
RNA 2: UGGAGUGUGACAAUGGUGUUUG
DNA 1: GATCGTCGGACTGTAGAACTC
DNA 2: TTGGCACCCGAGAATTCCA
modifications: constant regions annealed to DNA blockers; guide miR-122 5' phosphate
B5: GTACCCTG (ssRNA)
RNA 1: B1 RNA 1 with C28U, U31C, U32C
RNA 2: UGGAGUGUGACAAUGGUGUUUG
DNA 1: GATCGTCGGACTGTAGAACTC
DNA 2: TTGGCACCCGAGAATTCCA
modifications: constant regions annealed to DNA blockers; guide miR-122 5' phosphate
B6: ATGCCTCG (ssRNA)
RNA 1: B1 RNA 1 with G27A, C28U, A29G, U31C, U33C
RNA 2: UGGAGUGUGACAAUGGUGUUUG
DNA 1: GATCGTCGGACTGTAGAACTC
DNA 2: TTGGCACCCGAGAATTCCA
modifications: constant regions annealed to DNA blockers; guide miR-122 5' phosphate
B7: ATACCCCG (ssRNA)
RNA 1: B1 RNA 1 with G27A, C28U, U31C, U32C, U33C
RNA 2: UGGAGUGUGACAAUGGUGUUUG
DNA 1: GATCGTCGGACTGTAGAACTC
DNA 2: TTGGCACCCGAGAATTCCA
modifications: constant regions annealed to DNA blockers; guide miR-122 5' phosphate
B8: ATGCTCTG (ssRNA)
RNA 1: B1 RNA 1 with G27A, C28U, A29G, U32C
RNA 2: UGGAGUGUGACAAUGGUGUUUG
DNA 1: GATCGTCGGACTGTAGAACTC
DNA 2: TTGGCACCCGAGAATTCCA
modifications: constant regions annealed to DNA blockers; guide miR-122 5' phosphate
B9: ACGTCCCG (ssRNA)
RNA 1: B1 RNA 1 with G27A, A29G, C30U, U31C, U32C, U33C
RNA 2: UGGAGUGUGACAAUGGUGUUUG
DNA 1: GATCGTCGGACTGTAGAACTC
DNA 2: TTGGCACCCGAGAATTCCA
modifications: constant regions annealed to DNA blockers; guide miR-122 5' phosphate
B10: ACGTTTCG (ssRNA)
RNA 1: B1 RNA 1 with G27A, A29G, C30U, U33C
RNA 2: UGGAGUGUGACAAUGGUGUUUG
DNA 1: GATCGTCGGACTGTAGAACTC
DNA 2: TTGGCACCCGAGAATTCCA
modifications: constant regions annealed to DNA blockers; guide miR-122 5' phosphate
B11: ATGTTCTG (ssRNA)
RNA 1: B1 RNA 1 with G27A, C28U, A29G, C30U, U32C
RNA 2: UGGAGUGUGACAAUGGUGUUUG
DNA 1: GATCGTCGGACTGTAGAACTC
DNA 2: TTGGCACCCGAGAATTCCA
modifications: constant regions annealed to DNA blockers; guide miR-122 5' phosphate
B12: GTGTCCCG (ssRNA)
RNA 1: B1 RNA 1 with C28U, A29G, C30U, U31C, U32C, U33C
RNA 2: UGGAGUGUGACAAUGGUGUUUG
DNA 1: GATCGTCGGACTGTAGAACTC
DNA 2: TTGGCACCCGAGAATTCCA
modifications: constant regions annealed to DNA blockers; guide miR-122 5' phosphate

Key:
Experiment in all cases: RNA Bind-n-Seq (nitrocellulose filter binding and sequencing); miR-122 guide loaded in AGO2; 60 min incubation; 30 mM Tris pH 8.0, 100 mM potassium acetate, 2 mM magnesium acetate, 0.5 mM TCEP, 0.005% NP-40, 0.01 mg/ml yeast tRNA; 3 nM AGO2-miR-122, 100 nM RNA library; 60; high values mean tight binding
Details in all cases: protein: recombinant; tags: His6 (N-terminal, pFastBac HTA)
AGO2 L192P = AGO2 L192P (Homo sapiens, UniProt Q9UKV8 1-859, L192P;S387D;S824A;S828D;S831D;S834A)
In short: (§1)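 His-tagged AGO2 was expressed in Sf9 insect cells by baculovirus, loaded with a synthetic guide RNA, and purified by Ni-NTA and a biotinylated capture oligo. Bound RNA was extracted, reverse-transcribed, barcode-amplified and Illumina-sequenced. Fold enrichment is each sequence's read fraction divided by its input-library read fraction.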

AGO2 A367P = AGO2 A367P (Homo sapiens, UniProt Q9UKV8 1-859, A367P;S387D;S824A;S828D;S831D;S834A)
In short: as §1

AGO2 T357M = AGO2 T357M (Homo sapiens, UniProt Q9UKV8 1-859, T357M;S387D;S824A;S828D;S831D;S834A)
In short: as §1

Sequence of AGO2 A367P (Q9UKV8 whole entry A367P/S387D/S824A/S828D/S831D/S834A): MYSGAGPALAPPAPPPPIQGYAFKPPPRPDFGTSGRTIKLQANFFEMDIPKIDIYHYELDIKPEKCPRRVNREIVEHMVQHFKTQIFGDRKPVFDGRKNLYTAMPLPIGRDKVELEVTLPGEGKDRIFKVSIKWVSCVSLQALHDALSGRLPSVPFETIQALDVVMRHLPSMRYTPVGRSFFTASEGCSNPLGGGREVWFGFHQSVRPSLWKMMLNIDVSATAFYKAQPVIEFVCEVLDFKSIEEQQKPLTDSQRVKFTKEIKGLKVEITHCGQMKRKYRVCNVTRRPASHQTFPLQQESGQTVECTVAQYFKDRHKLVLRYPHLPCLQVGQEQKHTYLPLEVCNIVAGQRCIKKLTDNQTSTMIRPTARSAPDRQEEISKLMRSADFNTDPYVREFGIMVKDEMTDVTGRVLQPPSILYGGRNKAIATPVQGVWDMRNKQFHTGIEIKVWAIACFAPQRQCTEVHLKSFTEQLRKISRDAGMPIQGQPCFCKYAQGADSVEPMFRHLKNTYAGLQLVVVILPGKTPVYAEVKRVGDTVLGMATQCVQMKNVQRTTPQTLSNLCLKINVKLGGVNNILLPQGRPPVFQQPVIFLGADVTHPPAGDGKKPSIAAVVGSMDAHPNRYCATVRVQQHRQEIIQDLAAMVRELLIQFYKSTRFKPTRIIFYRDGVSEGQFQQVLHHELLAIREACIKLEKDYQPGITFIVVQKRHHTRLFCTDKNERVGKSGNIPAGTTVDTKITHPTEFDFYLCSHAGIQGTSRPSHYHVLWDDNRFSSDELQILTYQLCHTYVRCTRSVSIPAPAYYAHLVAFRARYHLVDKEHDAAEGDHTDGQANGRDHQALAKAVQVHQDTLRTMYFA
Sequence of AGO2 T357M (Q9UKV8 whole entry T357M/S387D/S824A/S828D/S831D/S834A): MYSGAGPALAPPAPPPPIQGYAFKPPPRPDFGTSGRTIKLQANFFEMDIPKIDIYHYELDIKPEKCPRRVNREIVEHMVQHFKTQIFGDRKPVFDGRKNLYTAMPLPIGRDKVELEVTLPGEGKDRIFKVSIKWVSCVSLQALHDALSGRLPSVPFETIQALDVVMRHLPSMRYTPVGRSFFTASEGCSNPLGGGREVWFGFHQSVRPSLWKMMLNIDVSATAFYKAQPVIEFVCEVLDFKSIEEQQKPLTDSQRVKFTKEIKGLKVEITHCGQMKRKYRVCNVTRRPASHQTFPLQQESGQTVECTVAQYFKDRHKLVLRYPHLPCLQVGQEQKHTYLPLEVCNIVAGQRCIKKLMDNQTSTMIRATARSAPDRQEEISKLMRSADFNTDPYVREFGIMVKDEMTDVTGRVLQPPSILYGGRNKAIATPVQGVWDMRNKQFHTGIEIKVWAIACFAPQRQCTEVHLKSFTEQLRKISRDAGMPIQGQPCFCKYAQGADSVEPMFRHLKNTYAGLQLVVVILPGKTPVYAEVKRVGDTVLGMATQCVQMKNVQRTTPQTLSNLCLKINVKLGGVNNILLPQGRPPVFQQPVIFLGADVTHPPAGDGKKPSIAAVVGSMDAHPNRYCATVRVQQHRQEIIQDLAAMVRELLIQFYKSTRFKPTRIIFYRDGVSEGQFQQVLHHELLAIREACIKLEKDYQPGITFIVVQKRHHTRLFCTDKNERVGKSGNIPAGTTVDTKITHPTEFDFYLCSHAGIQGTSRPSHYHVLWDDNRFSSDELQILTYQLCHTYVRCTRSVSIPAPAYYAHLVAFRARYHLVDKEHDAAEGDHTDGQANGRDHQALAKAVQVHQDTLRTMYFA
Sequence of AGO2 L192P (Q9UKV8 whole entry L192P/S387D/S824A/S828D/S831D/S834A): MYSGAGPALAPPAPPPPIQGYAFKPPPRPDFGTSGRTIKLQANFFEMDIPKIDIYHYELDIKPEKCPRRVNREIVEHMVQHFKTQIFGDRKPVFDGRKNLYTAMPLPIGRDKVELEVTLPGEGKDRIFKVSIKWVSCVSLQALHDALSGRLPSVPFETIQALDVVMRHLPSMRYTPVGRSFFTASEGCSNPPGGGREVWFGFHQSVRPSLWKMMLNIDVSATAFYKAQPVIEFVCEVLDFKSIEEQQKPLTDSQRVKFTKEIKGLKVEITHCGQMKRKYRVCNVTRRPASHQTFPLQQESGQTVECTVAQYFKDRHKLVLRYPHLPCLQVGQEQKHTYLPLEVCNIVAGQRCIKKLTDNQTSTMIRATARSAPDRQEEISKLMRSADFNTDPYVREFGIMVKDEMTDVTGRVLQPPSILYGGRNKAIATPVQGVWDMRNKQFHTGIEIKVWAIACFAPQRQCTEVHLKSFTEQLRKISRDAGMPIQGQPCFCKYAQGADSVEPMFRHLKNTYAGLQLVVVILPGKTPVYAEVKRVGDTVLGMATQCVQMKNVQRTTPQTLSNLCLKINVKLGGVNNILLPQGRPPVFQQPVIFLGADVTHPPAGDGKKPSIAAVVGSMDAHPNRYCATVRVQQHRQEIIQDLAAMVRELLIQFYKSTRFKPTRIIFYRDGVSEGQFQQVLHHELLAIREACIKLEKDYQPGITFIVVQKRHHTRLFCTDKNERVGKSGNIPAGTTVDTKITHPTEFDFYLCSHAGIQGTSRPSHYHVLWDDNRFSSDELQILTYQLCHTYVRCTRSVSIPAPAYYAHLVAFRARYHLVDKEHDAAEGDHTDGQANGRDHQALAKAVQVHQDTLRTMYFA

Binder	binding signal (AGO2 L192P)	binding signal (AGO2 A367P)	binding signal (AGO2 T357M)
B1	0.325 fold enrichment over input	0.126 fold enrichment over input	0.452 fold enrichment over input
B2	0.384 fold enrichment over input	0.131 fold enrichment over input	0.514 fold enrichment over input
B3	0.4 fold enrichment over input	0.147 fold enrichment over input	0.519 fold enrichment over input
B4	0.333 fold enrichment over input	0.128 fold enrichment over input	0.424 fold enrichment over input
B5	0.344 fold enrichment over input	0.129 fold enrichment over input	0.483 fold enrichment over input
B6	0.34 fold enrichment over input	0.134 fold enrichment over input	0.474 fold enrichment over input
B7	0.382 fold enrichment over input	0.14 fold enrichment over input	0.471 fold enrichment over input
B8	0.376 fold enrichment over input	0.14 fold enrichment over input	0.486 fold enrichment over input
B9	0.332 fold enrichment over input	0.141 fold enrichment over input	0.443 fold enrichment over input
B10	0.338 fold enrichment over input	0.13 fold enrichment over input	0.445 fold enrichment over input
B11	0.362 fold enrichment over input	0.132 fold enrichment over input	0.487 fold enrichment over input
B12	0.344 fold enrichment over input	0.126 fold enrichment over input	0.447 fold enrichment over input
